From PubChem BioAssay AID1851 (National Center for Advancing Translational Sciences (NCATS), 2009) come the findings set out here.

Out of some 16,000 compounds screened, about 2,600 (16%) were called active. About 20% were inconclusive and are not listed. The list is a sample of the results. A number with no mark means an inactive call. Calls come from the whole dose curve; as a rule, active = well fitted curve in the direction sought with a large enough effect; inconclusive = small, poorly fitted or top-dose-only effect, or effect the other way; inactive = no such curve, though single readings can be large or run the other way.
% is set by controls: 0 for no effect and ±100 for the full control effect.

The target of the experiment is Cytochrome P450 2D6 (Homo sapiens) (UniProt P10635). Put plainly: Cytochrome panel assay with activity outcomes. As to conditions: recombinant CYP, pro-luciferin dealkylation, luminescence, p450-cyp2d6; series mostly up to 57.1 µM.
Cytochrome P450 2D6 (Homo sapiens), sequence (P10635 whole entry, looked up): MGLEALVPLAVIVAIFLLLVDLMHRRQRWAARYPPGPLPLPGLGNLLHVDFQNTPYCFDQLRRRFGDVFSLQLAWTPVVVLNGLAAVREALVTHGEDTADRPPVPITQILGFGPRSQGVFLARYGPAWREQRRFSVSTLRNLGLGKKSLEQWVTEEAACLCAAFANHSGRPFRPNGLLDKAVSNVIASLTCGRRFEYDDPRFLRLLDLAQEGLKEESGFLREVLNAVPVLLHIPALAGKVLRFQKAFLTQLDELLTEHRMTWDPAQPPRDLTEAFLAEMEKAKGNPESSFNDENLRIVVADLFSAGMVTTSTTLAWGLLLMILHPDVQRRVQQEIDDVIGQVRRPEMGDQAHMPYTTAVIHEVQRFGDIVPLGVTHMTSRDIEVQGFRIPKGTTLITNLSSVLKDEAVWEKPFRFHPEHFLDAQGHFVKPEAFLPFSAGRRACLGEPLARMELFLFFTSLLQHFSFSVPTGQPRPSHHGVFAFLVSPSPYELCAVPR
For the compound `CCOC(=O)C(C(=O)NCc1ccc(C)cc1)c1ncc(C(F)(F)F)cc1Cl` (stereo unspecified), the AC50 result was “inactive”. In the case of `C[C@@]1(C(=O)O)NCCc2cc(O)c(O)cc21`, the AC50 entry was “inactive”. The same measure, in the same setting: then `CC(C)(C)NC[C@H](O)COc1cccc2[nH]c(=O)[nH]c12`, with “inactive”; and `O=S(=O)(c1cccc(C(F)(F)F)c1)N1CCC(c2cc(-c3cccc4ccccc34)n[nH]2)CC1`, with “inactive”; and `OC(COCc1ccccc1)Cn1cnc2ccccc21` (stereo unspecified), with 14.1 µM (active). In the case of `CCOC(=O)c1ccc(S(=O)(=O)N2CCN(C)CC2)cc1`, the AC50 entry is “inactive”. On the same count and under the same terms, for `CCNC(=S)NNC(=O)Cc1ccccc1` the value was “inactive”. On the same count and under the same terms, then `COc1ccc(S(=O)(=O)N2CCC(NC(=O)Nc3ccc(C)cc3)CC2)cc1`, with “inactive”; and `O=C(CCCCCn1c(=O)[nH]c2ccsc2c1=O)NCc1ccc2c(c1)OCO2`, with 17.8 µM (active). On to `NC(=O)N[C@H]1NC(=O)NC1=O`, for which the activity, negative = inhibition is -1.33% [at 25.6 µM]. Still for that read-out and setting: then `CC(C)(C)NC[C@@H](O)c1ccc(O)c(CO)n1`, with -1.17% [at 11.4 µM]. As for `COC(=O)c1nn(C23CC4CC(CC(C4)C2)C3)c2c1C(=O)N(c1ccc(F)cc1)C2=O`, the AC50 result is “inactive”.

Regarding `C[C@H](C(=O)c1ccccc1)[C@@H](c1ccccc1)N1CCOCC1`, the activity, negative = inhibition was -5.64% [at 11.4 µM]. On to `COc1ccc(-n2c(C)cc(C=O)c2C)cc1Cl`, for which the AC50 entry was “inactive”. The same measure, in the same setting: then `N#C/C(=C\c1cccs1)C(=O)NCC1CCCO1` (stereo unspecified), with “inactive”; and `COc1ccc([N+](=O)[O-])cc1NC1C2CC3CC(C2)CC1C3` (stereo unspecified), with “inactive”. On the same count and under the same terms, for `CCN(CC)C(=O)CSc1nc(O)cc(=O)n1CC` the value was “inactive”. Still for that read-out and setting: then `Cc1cccc(C(CC(=O)N2CCCC2)c2ccccc2)c1O` (stereo unspecified), with “inactive”; and `Cc1ccc(OCC(=O)NNC(=O)c2cc3ccccc3o2)cc1C`, with “inactive”. On to `CCOc1c(Cl)cc(C(=O)Nc2ccccc2-c2ccccc2)cc1Cl`, for which the half-maximal activity concentration (AC50) was 0.0126 µM (active). On the same count and under the same terms, then `CN(C)c1ncc2nc(-c3ccc(F)cc3)c(=O)n(C)c2n1`, with “inactive”; and `CN(C)c1cc(-c2cccc(NS(C)(=O)=O)c2)ncn1`, with “inactive”. Still for that read-out and setting: for `Cc1ccc(NC(=O)C2CC(=O)n3c(nc4ccccc43)N2)cc1` (stereo unspecified) the value was “inactive”; for `C[C@H](NC[C@H](O)CP(=O)(O)CC1CCCCC1)c1ccc(Cl)c(Cl)c1`, “inactive”. On the same count and under the same terms, then `Cc1cccc(OCCCCCn2ccnc2)c1`, with 0.1 µM (active); and `CC(C)C(NC(=O)C1CCCCC1)C(=O)NC1CCN(Cc2ccccc2)CC1` (stereo unspecified), with “inactive”. For the compound `COc1ccc(NC(=O)N2CC3(CCN(C(=O)c4ccc(OC)cc4)CC3)C2)cc1`, the AC50 result was “inactive”. For `CCOC(=O)c1c(NC(=S)Nc2ccccc2)sc2c1CCN(CCc1ccccc1)C2`, the half-maximal activity concentration (AC50) is 0.0708 µM (active). Consider `Cc1cc(SC(C)C(=O)Nc2c(C)n(C)n(-c3ccccc3)c2=O)nc2ccccc12` (stereo unspecified), for which the AC50 result was “inactive”. Turning to `C/C(CCN1CCCCc2nc(C)c(C)cc21)=N\OC[C@@H](C)[C@H](OCc1ccccc1)C(C)C`, the activity, negative = inhibition was -1.58% [at 11.4 µM]. On the same count and under the same terms, then `CCCC[C@@H]1CN2[C@H](c3ccc(Br)cc3)[C@@H](C)CC[C@H]2C(=O)O1`, with -5.55% [at 11.4 µM]. For the compound `COc1ccc(CNc2cc(-c3ccccc3CN(C)C)ncn2)c(OC)c1`, the AC50 was 12.6 µM (active). As for `CN(C)c1ccc(-c2ccc3ncnc(N(C)C)c3c2)cc1`, the AC50 entry was “inactive”. For the compound `O=C(O)/C=C\C(=O)Nc1ccc2c(c1)C(=O)c1cc(F)ccc1-2`, the activity, negative = inhibition is -18.3% [at 11.4 µM]. As to `CN1CCN(c2ncc3nc(-c4cccs4)c(=O)n(-c4ccccc4)c3n2)CC1`, the AC50 entry was “inactive”.

For the compound `Cc1ccc(S(=O)(=O)n2c3ccccc3c3nnc(C(=O)c4ccccc4)nc32)cc1`, the activity, negative = inhibition is -14.9% [at 11.4 µM].

For the compound `COc1ccc(-c2cc(C(F)(F)F)nc(N3CCOCC3)n2)cc1OC`, the AC50 entry was “inactive”. For `COC(=O)[C@H]1C[C@@H]1[C@H](NC(=O)c1ccccc1)c1ccccc1`, the AC50 result was “inactive”.

Take `c1ccc(-n2cnc3cc(NCc4cccs4)ccc32)cc1`: the AC50 was 1.12 µM (active). Same read-out and setting: then `O=C(O)/C(=C/c1c(C(=O)O)[nH]c2cc(Cl)cc(Cl)c12)c1ccccc1`, with “inactive”; and `COC(=O)[C@](C)(N)Cc1ccc(O)cc1`, with “inactive”. Regarding `O=C(CSc1nc(-c2ccccc2)cs1)N1CCc2ccccc21`, the AC50 result is “inactive”. In the case of `COc1ccccc1NC(=O)C1=C(C)Nc2nc(-c3ccc(N(C)C)cc3)nn2C1c1ccncc1` (stereo unspecified), the AC50 result is “inactive”.

As for `CCOc1ccc2[nH]c(=O)c(CN(CCc3ccccc3)C(=O)N3CCOCC3)cc2c1`, the AC50 result is “inactive”. For the compound `O=C(O)C1=CCNCC1`, the AC50 entry is “inactive”. `O=C(c1cc(-c2ccncc2)nc2ccccc12)N1CCN(c2ccc(N3CCOCC3)nn2)CC1`: the AC50 entry is “inactive”. On the same count and under the same terms, for `O=C(CCn1c(=O)[nH]c2ccsc2c1=O)Nc1ccc(F)c(F)c1` the value was “inactive”. On the same count and under the same terms, then `OC[C@@H]1O[C@@H](n2cnc3c(NC4CCCC4)ncnc32)[C@@H](O)[C@H]1O`, with “inactive”; and `COc1ccc2nc(N3CCCC(C(=O)NCCCN4CCN(C)CC4)C3)sc2c1` (stereo unspecified), with 11.2 µM (active). With `FC(F)(F)c1nc(-c2ccncc2)ncc1-c1nnnn1-c1ccccc1`, the AC50 result is “inactive”. `Cc1ccc(NC(=O)CCC(=O)NNC(=O)c2ccco2)cc1C`: the AC50 result was “inactive”. For `CC(=O)Nc1ccc2nc(C3CCCCC3)[nH]c2c1`, the half-maximal activity concentration (AC50) is 12.6 µM (active). Same read-out and setting: for `COc1ccc(C2/C(=C(/O)c3ccc4c(c3)CC(C)O4)C(=O)C(=O)N2CCN2CCOCC2)cc1` (stereo unspecified) the value was “inactive”. For the compound `Cc1cc(C)nc(SCC(=O)Nc2ccccc2[N+](=O)[O-])n1`, the AC50 result is “inactive”. Regarding `COc1ccc(C2=NC(C(F)(F)F)(C(F)(F)F)c3c(n(C)c(=O)n(C)c3=O)N2)cc1`, the AC50 result is “inactive”. Take `COc1ccc(NC(=O)N2CC[C@@]3(CCCN(C(=O)c4ccc(OC)cc4)C3)C2)cc1`: the AC50 result is “inactive”. The same measure, in the same setting: for `Cc1ccc(SCc2cc(=O)[nH]c(/N=C(\N)Nc3ccc(C)c(C)c3)n2)cc1` the value was “inactive”; for `CC(C)[C@@H]1[C@H]2CC[C@H](C2)[C@H]1N`, “inactive”; for `C[n+]1cccc(CNC(=O)/C=N/O)c1`, “inactive”. On the same count and under the same terms, for `CC(C)NC(=O)N1CC[C@@]2(CCCN(C(=O)c3cccn3C)C2)C1` the value was “inactive”; for `NCCCCCC(=O)O`, “inactive”; for `COCC(=O)N1CCC2(CC1)CCN(C(c1ccccc1)c1ccccc1)CC2`, 12.6 µM (active). With `Cc1ccsc1-c1nc(-c2ccccc2)c(-c2ccccc2)[nH]1`, the AC50 entry was “inactive”.

For the compound `CO[C@H]1COC(=O)C/C=C\[C@@H](C)COC(=O)[C@H]2CCCN2C(=O)C/C=C\[C@H]1C`, the activity, negative = inhibition is -1.87% [at 11.4 µM]. Take `COc1ccccc1-c1ccc2ncnc(NCc3cccnc3)c2c1`: the concentration at half-maximal activity (AC50) is 7.94 µM (active). Same read-out and setting: for `N[C@H](C(=O)O)c1ccc(C(=O)O)c(O)c1` the value was “inactive”.

One may read the AC50 as the midpoint of the concentration-response curve, whichever way the signal moves.
